Screening data (PubChem BioAssay)
G9a block: blocks human histone lysine methyltransferase G9a | Q96KQ7 | G9a H3K9 monomethylation, AlphaScreen, 2 h | Potency, µM (highest dose often 102 µM), usual class: inhibitors | 350,000 compounds, 8.8% hits | AID 504332; further: nearly all actives have a fitted effect of over 75% in size
Target sequence (Q96KQ7 913-1193 limits assumed): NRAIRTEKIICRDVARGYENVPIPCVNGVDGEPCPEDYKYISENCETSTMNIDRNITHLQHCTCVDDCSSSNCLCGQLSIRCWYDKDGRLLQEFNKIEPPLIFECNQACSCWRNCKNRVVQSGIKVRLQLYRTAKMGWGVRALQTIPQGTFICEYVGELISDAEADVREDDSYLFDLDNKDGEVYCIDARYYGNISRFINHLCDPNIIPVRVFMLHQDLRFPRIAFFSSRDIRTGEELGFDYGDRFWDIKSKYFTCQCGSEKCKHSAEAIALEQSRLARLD
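G9a (20 nM) preincubated 15 min RT with compounds, then 500 nM biotinylated H3K9 peptide and 20 uM SAM added; 2 h RT reaction. Monomethyl-H3K9 product detected by AlphaScreen with anti-H3K9me1 antibody, streptavidin donor and anti-rabbit IgG acceptor beads.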
BAZ2B inh: blocks human BAZ2B; Q9UIF8; AlphaScreen BAZ2B-H3K14Ac peptide displacement; Potency, µM (titrated, usually from 114 µM), usual class: inhibitors; 360,000 compounds, 4.4% hits; further: nearly all actives have a fitted effect of over 60% in size
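Multi-concentration screen (max 110 uM) measuring displacement of acetylated histone H3 peptide from BAZ2B by AlphaScreen, using 50 nM protein, 50 nM peptide and 10 ug/mL streptavidin donor plus Ni-chelate acceptor beads.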
Six1-Eya2 inh: inhibitors of human Six1/Eya2 interaction. Q15475+O00167. AlphaScreen GST-Six1/His-Eya2 binding, biochemical; hits give low values. activity change, % (no concentration beside the values). 360,000 compounds, 0.56% hits. AID 651725; in the data active means activity change below about -65%; inconclusive means mostly about -30% to -63%
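Compounds are tested against tagged Six1 and Eya2 proteins bridged by glutathione donor and nickel acceptor beads; after a one-hour incubation at 37 °C without light, AlphaScreen emission is recorded.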
CtBP-E1A inh: inhibitors of CtBP/E1A interaction; activity change, % (concentration not given with the values); AID 651724; AlphaScreen GST-E1A/His-CtBP binding, 1536-well; hits give low values; 340,000 compounds, 0.49% hits; in the data active means activity change below about -65%; inconclusive means mostly about -30% to -63%
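GST-E1A and His-tagged CtBP (125 nM each as 5X stock) were preincubated with pin-transferred compound for 2 h at 37 °C in the dark, then glutathione donor and nickel acceptor beads were added for 1 h before AlphaScreen reading.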
JMJD2A Tudor inh: inhibitors of human JMJD2A Tudor domain | 390,000 compounds, 4.4% hits | Potency, µM (highest dose often 114 µM), hits mostly inhibitors | AlphaScreen JMJD2A-Tudor / H3K4me3 peptide binding | O75164; further: nearly all actives have a fitted effect of over 50% in size
HP1b chromo inh: HP1-beta chromodomain-methylated histone interaction inhibition; 390,000 compounds, 0.56% hits; Potency, µM (doses to about 114 µM), actives largely listed as inhibitors; P83916; AlphaScreen HP1-beta / biotin-H3K9me3 peptide binding; further: nearly all actives have a fitted effect of over 70% in size
Target sequence (P83916 whole entry, looked up): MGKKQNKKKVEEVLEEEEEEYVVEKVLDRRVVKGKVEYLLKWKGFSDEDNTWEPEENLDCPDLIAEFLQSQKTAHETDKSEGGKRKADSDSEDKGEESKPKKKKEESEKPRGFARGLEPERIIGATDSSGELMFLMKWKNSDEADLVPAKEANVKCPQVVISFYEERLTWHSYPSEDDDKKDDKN
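AlphaScreen: HP1-beta (50 nM) preformed 30 min with biotin-H3(1-18)K9me3 peptide (50 nM) in PBS pH 7.4, 0.01% Tween-20. Compound added for 30 min at RT, then streptavidin donor/nickel chelate acceptor beads (10 ug/mL) for 30 min.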
Hits are given with their value; – = inactive; ? = inconclusive; · = no result given; [ ] = dose if it differs, or a comment. Sampled rows, rich in hits. Any-hit rate of the full collection: about 10%. Unless noted, the call rests on the fitted dose curve; in most records, active means well fitted inhibition curve with a large enough effect; inconclusive means small, poorly fitted or top-dose-only effect; inactive means no such curve, though single readings can be large or run the other way.

SMILES | G9a block | BAZ2B inh | Six1-Eya2 inh | CtBP-E1A inh | JMJD2A Tudor inh | HP1b chromo inh
COC(c1ccccc1)c1nnc(CCC(=O)NCc2cccc(-n3cccn3)c2)o1 (centres undefined) | · | – | – | – | – | –
COc1cccc(N2CCN(Cc3nc(N)nc(Nc4ccccc4OC)n3)CC2)c1 | – | 50µM | – | – | – | –
O=C(Cn1nc(C(F)F)cc1C(F)F)NNC(=S)Nc1ccc(F)cc1 | ? | – | – | – | – | –
NS(=O)(=O)c1ccc(-n2ncc3c(=O)[nH]c(SCC(=O)Nc4nccs4)nc32)cc1 | 44.7µM | – | – | – | – | –
CC(Oc1ccccc1Cl)C(=O)Nc1ccc(S(=O)(=O)Nc2nccs2)cc1 (centres undefined) | 56µM | – | – | – | ? | –
CCC(=O)N1CCc2cc(S(=O)(=O)CCC(=O)Nc3cc(Cl)ccc3OC)ccc21 | 13µM | · | · | · | 14µM | –
Cc1cc(S(=O)(=O)Nc2cc3c(cc2N2CCOCC2)n(C)c(=O)c(=O)n3C)ccc1F | – | – | · | · | – | –
Cn1nc(-c2ccccc2)cc1NC(=O)c1ccc(Cl)cc1 | –[12.7 µM] | – | – | · | – | –
O=c1[nH]c(-c2ccncc2)nc2ccccc12 | 8.9µM | – | – | – | ? | ?
COc1ccc(-n2c(Cc3cccn3C)nnc2SCC(=O)N2CCCc3ccccc32)cc1 | 44.7µM | ? | – | – | ? | –
COCC(=O)N1CCC2(CCCN(C(=O)Nc3cccc(C#N)c3)C2)CC1 | –[12.7 µM] | · | · | · | · | ·
O=C(CN1C(=O)c2ccccc2Sc2ncccc21)Nc1cccc(C(F)(F)F)c1 | – | – | · | · | – | –
Cc1ccc(S(=O)(=O)NC(CC(=O)O)c2ccco2)cc1 (centres undefined) | ? | – | – | – | – | –
CCc1nn(CC(=O)N(C)Cc2ccccc2)c(=O)c2cc3sccc3n12 | – | – | · | · | – | –
Cc1csc(=O)n1CCC(=O)OCC(=O)Nc1ncc(Cl)cc1Cl | 44.7µM | ? | – | – | – | –
COc1cccc(/C=C2/C(=O)NN(c3ccc(F)cc3)C2=O)c1 | 45µM | – | – | – | – | –
NCC(O)COc1cccc2ccccc12 (centres undefined) | – | · | · | · | · | ·
Cc1ccc(NC(=O)CCC(=O)c2cccs2)cc1 | –[12.7 µM] | – | – | – | – | –
C/C(=C\c1ccccc1)CN(C)CCN(C)C | 56.2µM | – | · | · | · | ·
O=C(CS(=O)(=O)c1ccccc1)Nc1ncc([N+](=O)[O-])s1 | ? | – | – | – | – | –
Cc1ccc2nc(NC(=O)COC(=O)CSc3nc(C)cc(C)n3)sc2c1 | 45µM | – | – | – | – | –
COc1ccccc1COC(=O)N/C=C/c1ccco1 | 20µM | ? | – | – | – | –
Cc1ccc(-c2csc3nc(CSc4nnc(-c5ccc(Cl)cc5)n4C)[nH]c(=O)c23)cc1 | 22µM | – | – | – | – | –
OCCN1CCN(C(c2ccccc2Cl)c2sc3nc(-c4ccco4)nn3c2O)CC1 (centres undefined) | ? | – | · | · | – | –
COc1ccc(-c2cc(NC(C)=O)c3ncc(-c4ccc(F)cc4)n3c2)cc1OC | · | · | – | – | · | ·
SMILES | G9a block | BAZ2B inh | Six1-Eya2 inh | CtBP-E1A inh | JMJD2A Tudor inh | HP1b chromo inh
COc1cccc(/C=N/NC(=O)c2ccc(=O)[nH]n2)c1O | – | 50µM | -79 | · | 79µM | –
O=c1/c(=C/c2ccc(O)cc2)sc2nc3cc(Br)cnc3n12 | 10µM | – | · | · | · | ·
O=C(COC(=O)Cc1ccccc1[N+](=O)[O-])NC1CCCC1 | – | ? | – | – | – | –
COc1ccc(C)cc1N(CC(=O)NCCN1CCOCC1)S(=O)(=O)c1ccccc1 | – | – | – | – | – | –
CCOC(=O)[C@]12CCCC=C1N(Cc1ccccc1)C(=O)[C@H](CC(=O)N1CCC(c3ccccc3)CC1)C2 | · | · | – | – | · | ·
COc1cccc(-n2ccn(CC(=O)NCCc3ccccc3)c(=O)c2=O)c1 | – | – | – | – | – | –
CCOCc1[nH]c(=S)[nH]c(=O)c1Cc1ccc(OCC(C)C)cc1 | – | – | – | – | 50µM | –
COc1ccc(-n2c(-c3ccc(Cl)cc3)cc3c2CC(C)(C)CC3=O)c(OC)c1 | 13µM | 11µM | · | · | 14µM | ?
Cc1ccc(S(=O)(=O)N2CCCCC2)cc1C(=O)Nc1ncn[nH]1 | – | – | · | · | · | ·
COc1ccc(-c2n[nH]c(=S)n2/N=C/C=C/c2ccccc2OC)cc1 | 1.3µM | – | – | – | 79µM | –
Cc1noc(C)c1CSCC(=O)Nc1nc2c(F)cc(F)cc2s1 | ? | 50µM | – | – | 45µM | –
O=C(NNC(=S)NC(=O)c1ccco1)c1ccc(NC(=O)c2ccccc2)cc1 | ? | · | – | · | –[11.4 µM] | –
O=C(N/N=C/c1sc(=O)n(Cc2ccc(Br)cc2)c1Cl)c1ccco1 | –[0.0925 µM] | 89µM | – | – | ? | –
O=C(NCc1ccccc1Cl)c1cccc(C(F)(F)F)c1 | 44.7µM | – | – | – | – | –
C[N+]1(C2CCC3CCCC2C3O)CCCC1 (centres undefined) | ? | – | – | – | – | –
CCOc1cccc(-c2c(C(=O)N/N=C(\C)c3ccccn3)nnn2-c2nonc2N)c1 | · | 13µM | ? | · | 25µM | –
COCCCN1C(=O)C(CC(=O)NCCN2CCOCC2)CC(C(=O)N(C)C)=C1C (centres undefined) | · | · | – | – | · | ·
O=C(Nc1ccccc1NC(=O)c1ccco1)c1ccccc1 | – | – | – | – | – | –
CC(=O)c1ccc(NC(=O)c2ccc(-c3nc(COc4ccc(C)cc4)c(C)o3)cc2)cc1 | ? | – | · | · | – | 45µM
COCCSc1ccccc1C(=O)Nc1nncs1 | 25µM | – | – | – | – | –
COC(=O)c1ccc(CC(=O)c2c(C)cc(O)cc2O)o1 | 45µM | ? | – | – | ? | –
CCCn1cc(S(=O)(=O)c2ccc(C)c(C)c2)c(=O)c2cc(F)c(N3CCC(C)CC3)cc21 | – | – | · | · | – | –
Cc1ccc(CN2CCCn3nc(C(=O)NCCc4cccc(C)c4)cc3C2=O)cc1 | – | – | · | · | – | –
COc1ccc(CNc2ncnc3ccc(-c4ccoc4)cc23)c(OC)c1 | –[0.501 µM] | · | · | · | · | ·
S=c1[nH]nc(Nc2ccc(Cl)cc2)s1 | · | ? | – | · | – | –
O=C(CSc1nc(-c2ccccc2)nc2ccc(F)cc12)Nc1cccc(C(=O)O)c1 | 70.8µM | 79.4µM | – | – | ? | –
CC(C)(c1ccccc1)c1ccc(OCCCN2CCNCC2)cc1 | 16µM | 20µM | – | – | 1.1µM | ?
CSc1nsc(SC)c1NC(=O)OCCc1ccccn1 | ? | – | – | – | – | –
